Experimental data as given in PubChem BioAssay (NCATS).
Values without a mark were called inactive. Results filed as inconclusive are left out. The source made the active and inactive calls. Unless noted, the call rests on the fitted dose curve; in most records, active means well fitted curve in the direction sought with a large enough effect; inconclusive means small, poorly fitted or top-dose-only effect, or another doubt; inactive means no such curve, though single readings can be large; an effect the other way counts as inactive or inconclusive.

Tested on: not listed separately
Assay: S16 Schwann cell PMP22 intronic element beta-lactamase assay (AID 624044; calls by dose curve; further: nearly all actives have a fitted effect of over 15% in size; further: potency means the concentration at half of the fitted maximal effect;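 on ratio activity, negative = inhibition: 0% = DMSO and -100% = potassium clavulanate positive control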)
Conditions: S16 rat Schwann cells, PMP22 element beta-lactamase FRET, 24 h; series mostly up to 38.3 µM; ratio activity, negative = inhibition: at the top concentration
How it was run: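 Beta-lactamase reporter under a PMP22 intronic regulatory element in stable S16 rat Schwann cells; 24 h compound exposure. 460 nm blue signal normalized between DMSO (0%) and potassium clavulanate, with 535 nm FRET tracking viability; curves classed by r2 and response.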

Compound | ratio activity, negative = inhibition | Potency
CN1C(=O)CN=C(c2ccccc2)c2cc([N+](=O)[O-])ccc21 | -20.1% | –
NC(N)=NN=C(/C=C/c1ccc([N+](=O)[O-])o1)/C=C/c1ccc([N+](=O)[O-])o1 | – | 9.99 µM (active)
NC(=O)OCCCc1ccccc1 | 0.354% | –
Clc1ccc(CO/N=C(\Cn2ccnc2)c2ccc(Cl)cc2Cl)c(Cl)c1 | -12.2% | –
CCC1(CC)C(=O)NC(=O)NC1=O | -0.237% | –
CCCCCCCCCCCCCCCC[n+]1ccccc1 | – | 12.6 µM (active)
O=C(O)c1nn(Cc2ccc(Cl)cc2Cl)c2ccccc12 | 7.36% | –
CCCCCCCCCCCC[N+](C)(C)CCOc1ccccc1 | -19.3% | –
CC(C)[N+](C)(CCC(C(N)=O)(c1ccccc1)c1ccccc1)C(C)C | 4.3% [at 17.1 µM] | –
CC(Cc1ccccc1)NCc1ccccc1Cl (configuration not stated) | -4.31% | –
C#C[C@]1(O)CC[C@H]2[C@@H]3CCC4=CC(=O)CCC4=C3C=C[C@@]21CC | -11.7% | –

Target: Glutaminase kidney isoform, mitochondrial (Homo sapiens) (UniProt O94925)
Assay: qHTS for Inhibitors of Glutaminase (GLS): LOPAC Validation (AID 624146);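 further: glutamate product detected by oxidase and peroxidase coupled Amplex red fluorescence gain; on the % scale 0 is the no-effect control and ±100 the full control effect; nearly all actives have a fitted effect of over 60% in size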
Conditions: glutaminase enzyme activity inhibition; series mostly up to 46.1 µM; activity change, negative = inhibition: at the top concentration
From the text: Glutaminase (GLS) catalyzes the hydrolysis of glutamine into glutamate and ammonia. It plays a critical role in glutaminolysis, which is an important energy source for proliferating cells. It was shown that c-Myc, an oncogenic transcription factor known to regulate microRNAs and to stimulate cell proliferation, increases glutamine metabolism by stimulating the expression of GLS via direct suppression of miR23a and miR23b.
GLS is also thought to play a pathogenic role on HAD using a human HIV-1 infected macrophage system. […] GLS inhibition limits glutamate release and provides neuroprotection against HIV-1 infected macrophages.
The overall goal of this project is to identify small molecule inhibitors of GLS through quantitative high throughput screening (qHTS) of the MLSMR. A validated potent and selective inhibitor can be used as a tool molecule to further study the pharmacology of its target as well as explore its potential therapeutic application in cancer and inflammatory neurological disorders, such as HIV1-associated dementia (HAD) and multiple sclerosis.
NIH Chemical Genomics Center [NCGC]
NIH Molecular Libraries Probe Centers Network [MLPCN]
Assay Submitter (PI): Barbara S. Slusher, Johns Hopkins University
Three 3 uL of hKGA is dispensed into black well 1536-well plates in 45 mM KH2PO4 (pH 8.2), 0.02% Tween-20. Then 23 nL of compounds are added through pin tool transfer. To this, 1 uL of 1mM L-Glutamine and 1 uL of a solution of L-Glutamateoxidase, HRP, Amplex red are added. Plate is centrifuged for 25 sec before an initial fluorescence read is obtained on the ViewLux, after 30 min of RT incubation, the final read is taken on the ViewLux.

Sequence of Glutaminase kidney isoform, mitochondrial (Homo sapiens) (O94925 whole entry, looked up, canonical isoform): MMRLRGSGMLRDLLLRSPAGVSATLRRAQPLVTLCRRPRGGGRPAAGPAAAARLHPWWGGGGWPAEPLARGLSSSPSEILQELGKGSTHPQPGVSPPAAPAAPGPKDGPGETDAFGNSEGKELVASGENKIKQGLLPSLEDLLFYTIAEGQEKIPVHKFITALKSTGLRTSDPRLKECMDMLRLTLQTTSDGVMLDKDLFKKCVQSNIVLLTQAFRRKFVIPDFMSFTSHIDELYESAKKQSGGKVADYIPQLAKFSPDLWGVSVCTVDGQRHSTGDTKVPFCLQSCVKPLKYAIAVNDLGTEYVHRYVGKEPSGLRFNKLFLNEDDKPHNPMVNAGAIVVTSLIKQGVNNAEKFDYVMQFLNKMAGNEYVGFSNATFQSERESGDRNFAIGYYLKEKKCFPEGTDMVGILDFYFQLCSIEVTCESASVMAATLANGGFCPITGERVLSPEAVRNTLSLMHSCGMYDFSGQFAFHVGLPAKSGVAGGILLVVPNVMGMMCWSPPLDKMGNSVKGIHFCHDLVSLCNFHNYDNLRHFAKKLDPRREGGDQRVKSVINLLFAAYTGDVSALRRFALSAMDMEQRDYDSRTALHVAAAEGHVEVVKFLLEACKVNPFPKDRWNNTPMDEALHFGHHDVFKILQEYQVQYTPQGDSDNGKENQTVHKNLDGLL

Compound | activity change, negative = inhibition [%]
NC(=O)CN1CCCC1=O | 230
O=C(O)c1nn(Cc2ccc(Cl)cc2Cl)c2ccccc12 | 67.9
COC(=O)C1=CCCN(C)C1 | 3.11

Tested on: not listed separately
Assay: qHTS of Trypanosoma Brucei Inhibitors: LOPAC Validation (AID 624147); further: 0% is about no effect
Conditions: purified enzyme assay, luminescence, 45 min; series mostly up to 57.5 µM; activity change, negative = inhibition: at the top concentration
How it was run: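 Assay buffer: 50 mM TEA pH 7.2, 100 mM KCl, 10 mM MgCl2, 0.05% BSA, 0.01% Tween-20. Pyruvate kinase from T. brucei plus substrate met compound, then ADP (130 uM final). Luminescence was read post 45 min RT.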

Compound | activity change, negative = inhibition [%]
NC(=O)CN1CCCC1=O | 5.19
O=C(O)c1nn(Cc2ccc(Cl)cc2Cl)c2ccccc12 | -13.1
COC(=O)C1=CCCN(C)C1 | -3.4

Target: Glucagon-like peptide 1 receptor (Homo sapiens) (UniProt P43220)
Assay: qHTS of GLP-1 Receptor Agonists: LOPAC Validation (AID 624148);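 further: luminescence from a luciferase reporter switched on by cAMP; 0% is about no effect; higher luminescence signal means agonism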
Conditions: GLP-1R agonist cell assay; series mostly up to 46.1 µM; activation: at the top concentration
How it was run: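 Agonism scored as increased luciferase luminescence driven by cAMP in HEK293 clones carrying GLP-1R. Cells settled 12 hours, received compound for 4-6 hr at 37 deg C, 5% CO2, and were read after 12 min detection reagent at RT.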

Sequence of Glucagon-like peptide 1 receptor (Homo sapiens) (P43220 whole entry, looked up): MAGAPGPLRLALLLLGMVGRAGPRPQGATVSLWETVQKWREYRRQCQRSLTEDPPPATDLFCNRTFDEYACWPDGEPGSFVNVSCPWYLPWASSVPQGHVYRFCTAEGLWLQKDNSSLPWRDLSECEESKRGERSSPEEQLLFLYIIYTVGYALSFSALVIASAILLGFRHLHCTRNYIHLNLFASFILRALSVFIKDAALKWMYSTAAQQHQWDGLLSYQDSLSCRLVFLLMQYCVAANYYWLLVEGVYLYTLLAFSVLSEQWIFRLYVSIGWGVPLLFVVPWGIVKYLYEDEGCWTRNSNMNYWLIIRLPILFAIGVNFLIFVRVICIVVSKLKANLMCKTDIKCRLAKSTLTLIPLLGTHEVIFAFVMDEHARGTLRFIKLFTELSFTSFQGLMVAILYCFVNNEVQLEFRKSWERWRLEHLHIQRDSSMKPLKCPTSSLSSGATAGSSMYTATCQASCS

Compound | activation [%]
NC(=O)CN1CCCC1=O | 0.604
O=C(O)c1nn(Cc2ccc(Cl)cc2Cl)c2ccccc12 | -1.59
COC(=O)C1=CCCN(C)C1 | 0.755

Tested on: not listed separately
Assay: qHTS of Nrf2 Activators: LOPAC Validation (AID 624149); further: 0% is about no effect
Conditions: Nrf2/ARE reporter cell assay; series mostly up to 46.1 µM; activation: at the top concentration
How it was run: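 Cells (AREc32_Fluc) are plated at 1000 per well in OPTI-MEM containing 5% FBS and left overnight. Compounds are pinned in and incubated 24 hr at 37 deg C, and firefly luciferase is detected with Steady-Glo.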

Compound | activation [%]
NC(=O)CN1CCCC1=O | -1.56
O=C(O)c1nn(Cc2ccc(Cl)cc2Cl)c2ccccc12 | -1.46
COC(=O)C1=CCCN(C)C1 | -1.9

Tested on: not listed separately
Assay: HTS Assay for Allosteric Antagonists of the Human D2 Dopamine Receptor: Hit Validation in HTRF (AID 624455); further: potency means the concentration at half of the fitted maximal effect;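 further: stable D1 dopamine receptor cell line scored for blocking the D1 response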; on activity, negative = inhibition: on the % scale 0 is the no-effect control and ±100 the full control effect
Conditions: Cells stably expressing D1 dopamine receptor, inhibition mode; series mostly up to 46.1 µM; activity, negative = inhibition: at the top concentration
How it was run: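 Inhibition of the D1-mediated response is measured by HTRF in cells that stably express the D1 dopamine receptor. Compounds reaching this step are hits from calcium-flux antagonism testing at EC80 dopamine in inducible Hek293 Trex D2 cells.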

Compound | activity, negative = inhibition [%] | Potency
NC(=O)CN1CCCC1=O | 6.27 | –
O=C(O)c1nn(Cc2ccc(Cl)cc2Cl)c2ccccc12 | 2.41 | –
COC(=O)C1=CCCN(C)C1 | -0.495 | –
CN1C[C@H](C(=O)N[C@]2(C)O[C@@]3(O)[C@@H]4CCCN4C(=O)[C@H](Cc4ccccc4)N3C2=O)C[C@@H]2c3cccc4[nH]cc(c34)C[C@H]21 | – | 0.082 µM (active)
